This note sets out measurements from PubChem BioAssay (EPA / NIEHS).

Experiment [1] is described as follows: APR_HepG2_CellLoss_72hr: Apredica 72-hour HepG2 Assay for Cell Loss (AID 2282915). The conditions noted are these: high-content imaging. Put shortly:
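HepG2 cells exposed 72 h to compound at 0.39–200 uM (10 concentrations, duplicate) in 0.5% DMSO. Fixed with 3.7% formaldehyde and Hoechst 33342-stained. Imaged at 20x; nuclear count gives cell number, fitted bidirectionally versus DMSO.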

A short description of experiment [2]: APR_HepG2_P-H2AX_72hr: Apredica 72-hour HepG2 Assay for H2AX Phosphorylation (AID 2282916).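 Further: phospho-histone H2A.x immunostain intensity per cell marking DNA damage.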 The conditions noted are these: imaging, actives raise or lower the signal. Put shortly:
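Following 72 hr treatment with 0.39–200 uM compound, HepG2 cells were formaldehyde-fixed, permeabilized and stained for phospho-H2A.x; signal was measured by high-content imaging and fitted bidirectionally against DMSO controls.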

The nature of experiment [3]: APR_HepG2_MitoMembPot_72hr: Apredica 72-hour HepG2 Assay for Mitochondrial Membrane Potential (AID 2282917). The conditions noted are these: imaging, actives raise or lower the signal. Put shortly: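 HepG2 cells dosed 72 hr with compound at 0.39–200 uM in duplicate, 0.5% v/v DMSO final. Mitochondria stained with 250 nM MitoTracker Red CMXRos for 30 min before formaldehyde fixation, imaged by high-content fluorescence; bidirectional fit versus DMSO.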

A short description of experiment [4]: APR_HepG2_MitoticArrest_72hr: Apredica 72-hour HepG2 Assay for Mitotic Arrest (AID 2282918). As to conditions: high-content imaging, actives raise or lower the signal. Put shortly: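 High-content imaging of fixed human HepG2 cells after 72 h compound exposure (0.39–200 uM, duplicates, 0.5% DMSO); mitotic arrest scored from phospho-histone H3 and nuclear Hoechst staining relative to DMSO.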

Experiment [5] in a line: APR_HepG2_MicrotubuleCSK_72hr: Apredica 72-hour HepG2 Assay for Microtubule CSK Stabilty (AID 2282919). As to conditions: HepG2 microtubule cytoskeleton, high-content imaging, actives raise or lower the signal. Summed up:
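HepG2 cells were exposed 72 hr to compound at 0.39–200 uM in duplicate (0.5% DMSO final), then fixed and permeabilized. Alpha-tubulin immunofluorescence was imaged by high-content microscopy, with bidirectional fitting against DMSO and taxol as positive control.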

A short description of experiment [6]: APR_HepG2_P-H2AX_24hr: Apredica 24-hour HepG2 Assay for H2AX Phosphorylation (AID 2282920). The conditions noted are these: high-content imaging, actives raise or lower the signal. Summed up: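 High-content imaging of phospho-histone H2A.x immunofluorescence, nuclei counterstained with Hoechst 33342, in fixed HepG2 cells. Compounds ran 0.39–200 uM in duplicate for 24 h, final DMSO 0.5%. Signal change fitted both directions against DMSO.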

Experiment [7] is described as follows: APR_HepG2_StressKinase_72hr: Apredica 72-hour HepG2 Assay for Stress Kinase (AID 2282921). The conditions noted are these: HepG2 stress kinase (phospho-c-Jun) imaging, actives raise or lower the signal. Put shortly:
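Fluorescence intensity of Cy3-tagged anti-phospho-c-Jun antibody, quantified per cell from Hoechst-defined nuclei across six images per well, served as the read-out following 72 h exposure (0.39–200 uM, 0.5% v/v DMSO).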

Experiment [8] can be described thus: APR_HepG2_StressKinase_24hr: Apredica 24-hour HepG2 Assay for Stress Kinase (AID 2282922). As to conditions: HepG2 stress kinase (phospho-c-Jun) imaging, actives raise or lower the signal. Summed up: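 HepG2 cells exposed 24 h to 0.39–200 uM compound in duplicate (0.5% v/v DMSO final). Cells fixed in 3.7% formaldehyde, permeabilized and immunostained for phospho-c-Jun; read by high-content fluorescence imaging, fitted bidirectionally against DMSO.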

Experiment [9] in a line: APR_HepG2_p53Act_72hr: Apredica 72-hour HepG2 Assay for p53 Activation (AID 2282923).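 Further: average cellular p53 protein immunofluorescence intensity in HepG2 cells.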 As to conditions: high-content imaging, actives raise or lower the signal. Put shortly: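 HepG2 monolayers receive test compounds in duplicate at ten concentrations (0.39 through 200 uM) for 72 hr. They are then formaldehyde-fixed, antibody-labelled for p53, Hoechst-stained and imaged, with activity fitted bidirectionally versus DMSO.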

Experiment [10] is described as follows: APR_HepG2_MitoMass_72hr: Apredica 72-hour HepG2 Assay for Mitochondrial Mass (AID 2282924).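 Further: MitoTracker Red CMXRos stain intensity per cell imaged as mitochondrial mass.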 As to conditions: high-content imaging, actives raise or lower the signal. Put shortly: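 HepG2 cells dosed 72 hr at 0.39–200 uM (0.5% DMSO), in duplicate. MitoTracker Red CMXRos 250 nM loaded 30 min before formaldehyde fixation; high-content fluorescence imaging, bidirectional fit versus DMSO.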

Experiment [11] is described as follows: APR_HepG2_NuclearSize_72hr: Apredica 72-hour HepG2 Assay for Nuclear Size (AID 2282925). The conditions noted are these: high-content imaging, actives raise or lower the signal. Summed up: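 HepG2 cells dosed 72 h at 0.39–200 uM (10 concentrations, duplicate) in 0.5% v/v DMSO final. Fixed, Hoechst 33342-stained nuclei imaged; nuclear diameter measured by automated image analysis. Bidirectional fit versus DMSO.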

Experiment [12] is described as follows: ATG_CRE_CIS: Attagene CIS-FACTORIAL HepG2 Assay for human cAMP Responsive Element (CRE) binding protein 3 (AID 2282926). The conditions noted are these: HepG2 CRE cis-reporter, Attagene multiplexed mRNA; actives raise or lower the signal. Summed up: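 Multiplexed transcription-unit reporters transfected into HepG2; 24 h dosing; RT-PCR/capillary electrophoresis fluorescence read-out; bidirectional fit vs DMSO.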

The target of experiment [13] is CCAAT/enhancer-binding protein beta (Homo sapiens) (UniProt P17676). Kind of experiment: ATG_C_EBP_CIS: Attagene CIS-FACTORIAL HepG2 Assay for human CCAAT/Enhancer Binding Protein (C/EBP) beta (AID 2282927). The conditions noted are these: HepG2 Attagene cis-factorial transcription factor reporter; actives raise or lower the signal. Put shortly:
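HepG2 transiently transfected with multiplexed reporter units under cis-regulatory promoters reporting endogenous C/EBPb activity. After 24 h exposure, reporter mRNA assayed by RT-PCR, fluorescent labelling, HpaI digestion and capillary electrophoresis; bidirectional fitting versus DMSO.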

Experiment [14] is described as follows: ATG_DR4_LXR_CIS: Attagene CIS-FACTORIAL HepG2 Assay for human Liver X Receptor (LXR), DR4 submotif (AID 2282929). As to conditions: HepG2 Attagene DR4 cis-reporter, mRNA transcription; actives raise or lower the signal. Summed up:
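The endpoint is DR4-element-driven reporter transcripts after 24 h chemical exposure of transfected HepG2 cells. These were measured via RT-PCR and capillary electrophoresis, and gain or loss of signal was fitted relative to DMSO controls.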

The target in experiment [15] is Aryl hydrocarbon receptor (Homo sapiens) (UniProt P35869). The experiment can be described thus: ATG_Ahr_CIS: Attagene CIS-FACTORIAL HepG2 Assay for human Aryl Hydrocarbon Receptor (Ahr) (AID 2282930). The conditions noted are these: HepG2 AhR cis-factorial reporter transcription; actives raise or lower the signal. Summed up: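 HepG2 cells transiently transfected with cis-element-driven multiplexed reporter units; endogenous AhR activity read as reporter mRNA 24 h after dosing, via RT-PCR, 6-FAM labelling, HpaI digestion and capillary electrophoresis. Bidirectional fit relative to DMSO.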
Sequence of Aryl hydrocarbon receptor (Homo sapiens) (P35869 whole entry, looked up): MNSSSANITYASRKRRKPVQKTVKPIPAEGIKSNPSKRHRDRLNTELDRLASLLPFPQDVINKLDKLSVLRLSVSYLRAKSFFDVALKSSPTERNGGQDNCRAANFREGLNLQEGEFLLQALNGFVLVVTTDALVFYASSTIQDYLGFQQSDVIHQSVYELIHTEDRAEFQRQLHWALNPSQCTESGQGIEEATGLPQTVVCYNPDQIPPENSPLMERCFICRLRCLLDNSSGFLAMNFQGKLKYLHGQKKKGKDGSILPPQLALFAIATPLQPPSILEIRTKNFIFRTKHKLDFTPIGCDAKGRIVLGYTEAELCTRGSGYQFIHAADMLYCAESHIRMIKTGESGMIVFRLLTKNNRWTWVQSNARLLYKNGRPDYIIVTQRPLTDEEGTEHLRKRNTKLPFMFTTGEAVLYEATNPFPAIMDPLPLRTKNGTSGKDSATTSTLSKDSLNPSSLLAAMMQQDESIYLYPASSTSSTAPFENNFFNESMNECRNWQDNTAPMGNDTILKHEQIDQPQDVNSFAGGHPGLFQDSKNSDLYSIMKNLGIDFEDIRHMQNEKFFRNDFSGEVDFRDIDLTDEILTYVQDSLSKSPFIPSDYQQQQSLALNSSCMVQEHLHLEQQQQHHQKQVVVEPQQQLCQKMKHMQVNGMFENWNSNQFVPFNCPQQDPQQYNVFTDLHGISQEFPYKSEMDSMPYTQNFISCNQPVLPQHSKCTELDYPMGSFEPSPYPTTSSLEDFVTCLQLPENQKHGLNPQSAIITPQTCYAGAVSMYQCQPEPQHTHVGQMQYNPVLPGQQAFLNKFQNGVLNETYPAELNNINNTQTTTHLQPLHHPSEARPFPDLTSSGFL

Experiment [16] in a line: ATG_AP_1_CIS: Attagene CIS-FACTORIAL HepG2 Assay for human Activator Protein 1 (AP-1) (AID 2282931). The conditions noted are these: HepG2 Attagene cis-factorial AP-1 reporter mRNA; actives raise or lower the signal. Put shortly:
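Readout is reporter transcript level from endogenous transcription factor activity, quantified by RT-PCR with fluorescent primer extension and capillary electrophoresis. Transiently transfected HepG2 cells, 24 h exposure. Curves fitted both directions versus DMSO.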

Experiment [17] has as its target Retinoic acid receptor alpha (Homo sapiens) (UniProt P10276). The experiment can be described thus: ATG_DR5_RAR_CIS: Attagene CIS-FACTORIAL HepG2 Assay for human Retinoic Acid Receptor Alpha (RARE), DR5 submotif (AID 2282934). As to conditions: HepG2 Attagene cis-factorial RARE DR5 reporter, mRNA; actives raise or lower the signal. Put shortly: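 HepG2 cells transiently transfected with multiplexed reporter units; DR5 cis-element drives reporter through endogenous transcription factors. After 24 h dosing, reporter mRNA quantified by RT-PCR, fluorescent labeling, HpaI digestion and capillary electrophoresis; bidirectional fitting versus DMSO.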

Experiment [18] can be described thus: ATG_CMV_CIS: Attagene CIS-FACTORIAL HepG2 Assay for human CMV (Internal Marker) (AID 2282928).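 Further: endpoint acts as a background internal control marker rather than a target.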 As to conditions: HepG2 CMV promoter reporter, transcription factor profiling; actives raise or lower the signal. Put shortly:
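CMV internal-marker background readout in transiently transfected HepG2 cells bearing cis-regulated reporter units. Reporter mRNA is measured 24 h after dosing by RT-PCR and capillary electrophoresis, with bidirectional fitting against DMSO.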

Experiment [19] is described as follows: ATG_AP_2_CIS: Attagene CIS-FACTORIAL HepG2 Assay for human Activator Protein 2 (AP-2) (AID 2282932). The conditions noted are these: HepG2 AP-2 cis-reporter, Attagene transcription factor profiling; actives raise or lower the signal. Put shortly: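 Multiplexed mRNA reporter assay in HepG2: cis-regulated units report endogenous factor activity after 24 h treatment. Fluorescence from capillary electrophoresis of RT-PCR products gives the signal, with DMSO as baseline.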

Experiment [20] in a line: ATG_BRE_CIS: Attagene CIS-FACTORIAL HepG2 Assay for human Bone Morphogenetic Protein (BMP) Response Element (BRE) (AID 2282933). As to conditions: HepG2 BMP response element reporter, Attagene transcription factor profiling; actives raise or lower the signal. Put shortly:
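After a 24 h chemical treatment, transiently transfected HepG2 cells were lysed for RNA; reporter transcripts were quantified by fluorescent RT-PCR and capillary electrophoresis, normalised to DMSO.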

The source made the active and inactive calls. How the source made its calls: active means hit-call score of the fitted dose curve at least 0.9, where 1 is the maximum; inactive means score below 0.9.

Sequence of CCAAT/enhancer-binding protein beta (Homo sapiens) (P17676 whole entry, looked up): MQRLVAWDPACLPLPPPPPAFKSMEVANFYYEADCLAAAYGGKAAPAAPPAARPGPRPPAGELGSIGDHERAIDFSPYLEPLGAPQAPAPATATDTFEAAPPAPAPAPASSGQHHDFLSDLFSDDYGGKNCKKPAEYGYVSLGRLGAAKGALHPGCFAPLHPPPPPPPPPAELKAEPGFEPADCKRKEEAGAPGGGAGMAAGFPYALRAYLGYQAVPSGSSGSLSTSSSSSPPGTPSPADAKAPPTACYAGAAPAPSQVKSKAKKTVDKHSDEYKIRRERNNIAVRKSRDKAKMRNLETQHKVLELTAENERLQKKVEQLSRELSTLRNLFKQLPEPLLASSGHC
Sequence of Retinoic acid receptor alpha (Homo sapiens) (P10276 whole entry, looked up): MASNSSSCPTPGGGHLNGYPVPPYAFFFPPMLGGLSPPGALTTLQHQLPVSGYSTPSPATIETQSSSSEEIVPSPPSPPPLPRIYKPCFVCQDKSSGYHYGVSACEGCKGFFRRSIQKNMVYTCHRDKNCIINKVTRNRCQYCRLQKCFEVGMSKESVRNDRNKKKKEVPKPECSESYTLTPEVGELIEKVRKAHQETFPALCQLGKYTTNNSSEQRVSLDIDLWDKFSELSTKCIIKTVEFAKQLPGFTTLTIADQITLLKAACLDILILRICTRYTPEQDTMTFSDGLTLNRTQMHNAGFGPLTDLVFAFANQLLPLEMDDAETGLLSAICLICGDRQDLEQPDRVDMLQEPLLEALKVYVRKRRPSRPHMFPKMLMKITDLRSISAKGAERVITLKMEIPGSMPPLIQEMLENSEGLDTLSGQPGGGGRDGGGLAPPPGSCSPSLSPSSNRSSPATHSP

As to `NCC1(Cc2noc(=O)[nH]2)CCCCC1`, the result in experiment [1], in [2], in [3], in [4], in experiment [5] and in [6] was inactive. In addition, the call in [7], in experiment [8], in experiment [9], in [10], in experiment [11] and in experiment [12] was inactive. The result in experiment [13], in experiment [14], in experiment [15], in [16] and in experiment [17] was inactive.
Broadly, the AC50 is the concentration giving half of the maximal activity seen. As for `CN[C@H]1CC[C@@H](c2ccc(Cl)c(Cl)c2)c2ccc(S(N)(=O)=O)cc21`, the AC50 is 6.85 µM (active) in [1]; 100 µM (active) in experiment [2]; 3.89 µM (active) in experiment [4]; 12.1 µM (active) in experiment [5]; 100 µM (active) in experiment [6]; 123 µM (active) in experiment [7]. For the same molecule, the call in experiment [3], in [8], in [9], in experiment [10], in experiment [12] and in experiment [13] was inactive. For the same molecule, the call in experiment [18], in [14], in experiment [15] and in [16] was inactive.
`CCOc1ccc2c(c1)C(C)=CC(C)(C)N2`: the half-maximal activity concentration (AC50) is 103 µM (active) in experiment [1]; 92.7 µM (active) in experiment [2]; 78.2 µM (active) in experiment [4]; 72.7 µM (active) in experiment [6]; 76.1 µM (active) in experiment [9]; 175 µM (active) in experiment [14]. The half-maximal activity concentration (AC50) in [16] is 100 µM (active). Besides, the molecule was called inactive in [3], in experiment [5], in experiment [7], in experiment [8], in [10] and in experiment [11]. In addition, the result in experiment [12], in [13], in experiment [15], in experiment [19] and in experiment [17] was inactive.
`CCCCCCC(=O)OCC`: the result in experiment [1], in experiment [2], in [3], in experiment [4], in experiment [5] and in experiment [6] was inactive. Further, the outcome in [7], in [8], in experiment [9], in experiment [10], in experiment [11] and in experiment [12] was inactive. Further, the result in [13], in experiment [14], in [15], in experiment [16] and in experiment [20] was inactive.
As to `CC=Cc1ccc(O)c(OC)c1`, the molecule was classed as inactive in [1], in experiment [2], in experiment [3], in experiment [4], in experiment [5] and in experiment [6]. For the same molecule, the molecule was classed as inactive in experiment [7], in experiment [8], in experiment [9], in [10], in experiment [11] and in [12]. Besides, the result in experiment [13], in experiment [14], in [16], in [19], in [20] and in [17] was inactive. The AC50 in experiment [15] was 73.5 µM (active).
With `Cc1cc(NC(=O)C(=O)O)cc(C)c1Oc1ccc(O)c2c1CCC2`, the molecule was classed as inactive in experiment [1], in experiment [2], in experiment [3], in experiment [4], in [5] and in [6]. Further, the call in experiment [7], in experiment [8], in [9], in [10], in experiment [12] and in experiment [13] was inactive. Further, the call in experiment [18], in [15], in experiment [16] and in [19] was inactive. Further, in [14], the concentration at half-maximal activity (AC50) was 156 µM (active).
`Cc1ccc(N(C)C)cc1`: the outcome in experiment [1], in [2], in [3], in [4], in experiment [5] and in [6] was inactive. For the same molecule, the result in experiment [7], in [8], in experiment [9], in [10], in [11] and in experiment [12] was inactive. The outcome in [13], in experiment [14], in experiment [15], in experiment [16], in experiment [19] and in experiment [20] was inactive. For the same molecule, in [17], the outcome was inactive.
